Experimental data: PubChem BioAssay (NCI)
Compounds without any hit were thinned out: in the full panel of roughly 79,000, 15% have a hit. A number with no mark means an inactive call. Activity calls are given as the source filed them. Cut-off read from the data, not from the text of the source: active = growth inhibition above about 70%; inactive = the rest.

Test: NCI Yeast Anticancer Drug Screen. Data for the CLN2oe strain (AID 163);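 note: 0% = growth of vehicle-only control cultures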
Conditions: S. cerevisiae CLN2oe strain, stronger effect = higher value
Experimental: Growth inhibition of yeast strains with defined genetic alterations is measured as a screen for potential anti-cancer activity. Selected strains with alterations in DNA damage repair or cell cycle control were exposed to compounds and growth inhibition was measured relative to vehicle treated controls. The strain used in this assay is CLN2oe

Row | SMILES | growth inhibition (at 1.2 µM) | growth inhibition (at 3.7 µM) | growth inhibition (at 11.0 µM) | growth inhibition (at 33.0 µM) | growth inhibition (at 100.0 µM)
1 | N#CC(C#N)=NNc1ccc(S(=O)(=O)O)cc1 | -17% | -12% | -11% | -19% | -24%
2 | Cc1cccc2c1nc1ccc(Cl)cc1[n+]2C | -5% | -4% | 89% (active) | 96% (active) | 95% (active)
3 | CN(C)CCOC1(Cc2ccc(F)cc2)CCC(C(C)(C)C)CC1 (stereo not given) | -5% | -5% | -5% | -2% | 98% (active)
4 | CCCCCCCCCCCC1=NCCO1 | -3% | -1% | 4% | 19% | 99% (active)
5 | COc1oc(C(=O)NC2CCCCC2)c(-c2ccc(Cl)cc2)c1S(=O)(=O)c1ccccc1 | -1% | 0% | 30% | 91% (active) | 83% (active)
6 | CCCCCCCCCCCC1N=C(N)NC(CCCO)=C1C(=O)OC (stereo not given) | 16% | 99% (active) | 99% (active) | 99% (active) | 99% (active)
7 | CCCCCCCCCCCC(O)S(=O)(=O)O (stereo not given) | -2% | -1% | -2% | -2% | 66%
8 | Cc1c(-c2ccccn2)ccc2ccccc12 | -10% | -3% | -7% | -12% | -4%
